Measured values as given in PubChem BioAssay (NCATS).
Records with an inconclusive call do not appear. Entries that show only a call come without a potency. Activity calls are given as the source filed them. Unless noted, the call rests on the fitted dose curve.

Experiments:
[1] = target: Peroxisome proliferator-activated receptor gamma (Homo sapiens) (UniProt P37231); experiment: qHTS assay for small molecule antagonists of peroxisome proliferator-activated receptor gamma signaling (AID 588537; active means well fitted inhibition curve with a large enough effect in the signal ratio, with a control signal flat, not every such curve was filed as active; the % refers to the signal ratio; further: potency means the concentration at half of the fitted maximal effect); details: HEK293 PPARg-UAS-bla, beta-lactamase ratio, antagonist mode; series mostly up to 76.8 µM
Procedure, shortened: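 PPAR-gamma-UAS-bla HEK293 cells (3000/well, 1% charcoal/dextran-stripped FBS) were preincubated 6-6.5 h at 37 C, given titrated compounds, then stimulated with 50 nM rosiglitazone for 16 h. Beta-lactamase activity was read with CCF4 dye; IC50 came from Hill fits.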

[2] = target: Thyroid hormone receptor beta (Homo sapiens) (UniProt P10828); experiment: qHTS assay for small molecule agonists of thyroid hormone receptor beta signaling (AID 588545); details: TR-UAS-bla GripTite HEK 293, beta-lactamase ratio, agonist mode, 18 h, percent of T3 response, DMSO as zero; series mostly up to 76.7 µM
Procedure, shortened: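 Agonist-mode beta-lactamase reporter assay, HEK 293 cells, 2% charcoal/dextran FBS; cells plated 4 hrs, compound 18 hrs at 37 C, CCF4 2 hrs RT. Normalized to 10 nM T3 (100%) and DMSO (0%); Hill fit gives EC50, efficacy.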

[3] = qHTS assay for small molecule antagonists of retinoid X receptor alpha signaling (AID 588546; active means well fitted inhibition curve with a large enough effect in the signal ratio, with a control signal flat, not every such curve was filed as active; the % refers to the signal ratio;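 further: cells stimulated with 9-cis-retinoic acid as agonist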); details: HEK293T RXRa-UAS-bla, beta-lactamase ratio, antagonist mode; measured here: W530 green channel, cytotoxicity proxy
Procedure, shortened: (§1)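 Beta-lactamase reporter inhibition, read as CCF4 fluorescence ratio (ex 405, em 460/530 nm) after 2 h at RT. HEK293T UAS-bla cells, 2500/well, were stimulated with 9-cis-RA at 500 or 100 nM final alongside test compound for 18 h at 37 C.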

[4] = target: Retinoic acid receptor RXR-alpha (Homo sapiens) (UniProt P19793); experiment: as above; details: HEK293T RXRa-UAS-bla, beta-lactamase ratio, antagonist mode
Procedure, shortened: as §1

[5] = target: Peroxisome proliferator-activated receptor gamma (Homo sapiens) (UniProt P37231); experiment: qHTS assay for small molecule agonists of peroxisome proliferator-activated receptor gamma signaling (AID 588536; active means well fitted curve in the direction sought with a large enough effect in the signal ratio, with a control signal flat, not every such curve was filed as active; the % refers to the signal ratio; further: potency means the concentration at half of the fitted maximal effect); details: HEK293 PPARg-UAS-bla, beta-lactamase ratio, 16 h; series mostly up to 76.7 µM
Procedure, shortened: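 PPAR-gamma-UAS-bla HEK293 cells in medium with 1% charcoal/dextran-treated FBS were exposed to compounds for 16 h at 37 C. Beta-lactamase activity was read with CCF4 substrate (405 nm excitation, 460/530 nm emission).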

[6] = target: Vitamin D3 receptor (Homo sapiens) (UniProt P11473); experiment: qHTS assay for small molecule antagonists of vitamin D receptor signaling (AID 588541); details: HEK293T VDR-UAS-bla, beta-lactamase ratio, antagonist mode; series mostly up to 76.7 µM;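 further: receptor activated by calcitriol during compound treatment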
Excerpt: NIH Chemical Genomics Center [NCGC]
U.S. Environmental Protection Agency [EPA]
National Institutes of Environmental Health Sciences [NIEHS]
National Toxicology Program [NTP]
The Vitamin D receptor (VDR) is a member of nuclear hormone receptor superfamily and it plays a critical role in calcium homeostasis and bone metabolism. It plays a role in inducing cell differentiation, inhibiting cell growth and in thrombogenicity. So, VDR that mediates these effects represents a pharmacological target in prevention and treatment of hyperproliferative malignancies, such as cancer and psoriasis, cardiovascular, immunological, inflammatory and renal diseases etc.
NCGC Assay Protocol Summary
Using a beta-lactamase reporter-gene under control of Vitamin D receptor (VDR) response element, a cell-based assay [GeneBLAzer (VDR -UAS-bla assay developed by Invitrogen] was used to measure VDR ligands signaling. GeneBLAzer VDR -UAS-bla HEK293T cells were used with assay medium containing 2% charcoal-stripped FBS. The assay was performed in clear bottom black Greiner 1536-well plates. Library compounds were measured for their ability to inhibit the reporter gene activity. Compounds were screened in a titration series in 1536-well format. The fluorescence intensity (405 nm excitation, 460/530 nm emission) was measured using an EnVision plate reader. Data was normalized relative to 1-alpha,25-Dihydroxy vitaminD3 control (50 nM, 100%) and DMSO only wells (basal, 0%). Concentration-response titration points for each compound were fitted to the Hill equation yielding concentrations of half-maximal inhibition (IC50) and maximal response (efficacy) values.
qHTS protocol for VDR beta-lactamase assay in antagonist mode
[Step] [Parameter] [Value] [Description]
1. Reagent; 5 uL; 2000 cells/well
2. Incubation; 37 C for 5 hrs
4. Controls (DMSO); 23 nL,
5. Agonist (Stimulator); 1uL; 1-alpha,25-Dihydroxy vitaminD3 at 50 nM and 3 nM final concentrations
6. Incubation; 37 C for 16 hrs
7. Detection reagent; 1 uL of CCF4-dye
8. Incubation; RT for 2 hrs
9. Detection; Fluorescence; Envision plate reader

[7] = target: Vitamin D3 receptor (Homo sapiens) (UniProt P11473); experiment: qHTS assay for small molecule agonists of vitamin D receptor signaling (AID 588543); details: HEK293T VDR-UAS-bla, beta-lactamase ratio, 16 h; series mostly up to 76.8 µM
Procedure, shortened: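 qHTS in agonist mode: compound titrations stimulate a VDR-driven β-lactamase reporter in HEK293T cells over 16 h at 37 °C. Response normalized to 50 nM 1α,25-dihydroxyvitamin D3 = 100%, DMSO = 0%; Hill fitting gives EC50 and maximal response.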

[8] = qHTS assay for small molecule agonists of retinoid X receptor alpha signaling (AID 588544); details: HEK293T RXRa-UAS-bla, beta-lactamase reporter, 18 h; 530 nm emission; further: potency means the concentration at half of the fitted maximal effect
[9] = target: Retinoic acid receptor RXR-alpha (Homo sapiens) (UniProt P19793); experiment: as above; details: HEK293T RXRa-UAS-bla, beta-lactamase reporter, 18 h; series mostly up to 76.7 µM
[10] = target: Thyroid hormone receptor beta (Homo sapiens) (UniProt P10828); experiment: qHTS assay for small molecule antagonists of thyroid hormone receptor beta signaling (AID 588547; active means well fitted inhibition curve with a large enough effect in the signal ratio, with a control signal flat, not every such curve was filed as active; the % refers to the signal ratio;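 further: cells stimulated with 0.4 nM T3 agonist during compound exposure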); details: TR-UAS-bla HEK293, beta-lactamase ratio, antagonist mode, 18 h
Procedure, shortened: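 TR-UAS-bla GripTite HEK293 cells in 2% charcoal/dextran FBS medium were preincubated 4 h at 37 C, given compound (0.59 nM to 92 uM) plus 0.4 nM T3 (final) for 18 h, then CCF4 for 2 h at RT; Hill fit gave IC50.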

Vitamin D3 receptor (Homo sapiens), sequence (P11473 whole entry, looked up): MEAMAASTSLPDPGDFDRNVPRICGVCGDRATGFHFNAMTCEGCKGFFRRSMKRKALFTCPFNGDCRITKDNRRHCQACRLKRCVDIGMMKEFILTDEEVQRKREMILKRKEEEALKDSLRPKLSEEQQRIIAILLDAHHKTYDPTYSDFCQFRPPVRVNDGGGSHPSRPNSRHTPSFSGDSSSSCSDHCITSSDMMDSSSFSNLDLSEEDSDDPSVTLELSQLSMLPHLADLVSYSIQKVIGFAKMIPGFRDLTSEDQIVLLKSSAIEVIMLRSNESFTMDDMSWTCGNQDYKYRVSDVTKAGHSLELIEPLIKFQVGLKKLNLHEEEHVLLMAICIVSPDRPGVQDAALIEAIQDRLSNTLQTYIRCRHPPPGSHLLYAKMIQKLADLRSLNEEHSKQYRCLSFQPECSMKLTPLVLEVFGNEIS
Peroxisome proliferator-activated receptor gamma (Homo sapiens), sequence (P37231 whole entry, looked up): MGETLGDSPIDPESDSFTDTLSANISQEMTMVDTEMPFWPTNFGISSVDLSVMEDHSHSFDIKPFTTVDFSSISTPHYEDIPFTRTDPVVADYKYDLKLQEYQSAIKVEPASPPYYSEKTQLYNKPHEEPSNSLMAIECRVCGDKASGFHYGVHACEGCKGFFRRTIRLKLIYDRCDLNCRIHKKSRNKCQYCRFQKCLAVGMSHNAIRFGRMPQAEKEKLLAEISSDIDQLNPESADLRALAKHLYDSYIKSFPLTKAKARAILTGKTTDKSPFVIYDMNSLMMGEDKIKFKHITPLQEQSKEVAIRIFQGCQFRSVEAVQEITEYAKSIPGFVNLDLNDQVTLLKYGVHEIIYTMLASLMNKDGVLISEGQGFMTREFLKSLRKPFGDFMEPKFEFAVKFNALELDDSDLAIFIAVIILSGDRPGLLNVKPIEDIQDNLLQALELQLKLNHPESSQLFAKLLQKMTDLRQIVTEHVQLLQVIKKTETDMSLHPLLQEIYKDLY
Thyroid hormone receptor beta (Homo sapiens), sequence (P10828 whole entry, looked up): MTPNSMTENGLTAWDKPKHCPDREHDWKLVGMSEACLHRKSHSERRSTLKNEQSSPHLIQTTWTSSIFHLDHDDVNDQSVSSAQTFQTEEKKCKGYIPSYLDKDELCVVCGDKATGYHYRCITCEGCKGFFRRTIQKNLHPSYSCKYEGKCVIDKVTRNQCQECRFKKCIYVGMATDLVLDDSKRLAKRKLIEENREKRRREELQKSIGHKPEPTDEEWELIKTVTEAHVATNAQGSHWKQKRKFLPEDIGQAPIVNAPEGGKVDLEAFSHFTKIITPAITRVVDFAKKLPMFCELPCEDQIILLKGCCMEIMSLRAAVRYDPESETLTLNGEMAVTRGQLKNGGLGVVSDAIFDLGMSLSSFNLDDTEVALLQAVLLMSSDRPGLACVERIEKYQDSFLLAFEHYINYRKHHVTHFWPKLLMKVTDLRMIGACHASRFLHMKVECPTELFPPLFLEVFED
Retinoic acid receptor RXR-alpha (Homo sapiens), sequence (P19793 whole entry, looked up): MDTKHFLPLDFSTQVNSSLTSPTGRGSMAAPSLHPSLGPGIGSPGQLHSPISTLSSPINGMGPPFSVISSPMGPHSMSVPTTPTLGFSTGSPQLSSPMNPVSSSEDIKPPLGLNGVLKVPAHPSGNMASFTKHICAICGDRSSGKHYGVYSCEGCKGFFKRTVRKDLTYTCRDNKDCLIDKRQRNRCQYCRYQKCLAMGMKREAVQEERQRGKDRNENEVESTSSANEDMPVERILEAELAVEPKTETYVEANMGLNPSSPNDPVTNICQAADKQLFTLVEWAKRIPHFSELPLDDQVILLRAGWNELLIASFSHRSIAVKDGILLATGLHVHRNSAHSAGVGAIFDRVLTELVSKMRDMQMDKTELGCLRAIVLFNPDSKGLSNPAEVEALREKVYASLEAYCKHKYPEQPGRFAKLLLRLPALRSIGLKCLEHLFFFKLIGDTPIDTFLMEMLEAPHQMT

CCCc1c(OCCCOc2ccc(OCC(=O)O)cc2)ccc(C(C)=O)c1O
Potency [1]: inactive
outcome [2]: inactive
max response [3]: 32.8%
max response [4]: -30.3% (inactive)

NC(=O)c1ccccc1
Potency [5]: inactive
Potency [1]: inactive
outcome [6]: inactive
outcome [7]: inactive
max response [8]: -1.09%
Potency [9]: inactive
outcome [2]: inactive
max response [3]: -3.13%
max response [4]: 5.33% (inactive)
activity change % (negative = inhibition) [10]: -4.09% (inactive)

CC1=C(/C=C/C(C)=C/C=C/C(C)=C\C(=O)O)C(C)(C)CCC1
Potency [1]: inactive
outcome [6]: inactive
outcome [2]: inactive
activity change % (negative = inhibition) [10]: 9.82% (inactive)

C/C(=C\c1ccc(C(=O)O)cc1)c1ccc2c(c1)C(C)(C)CCC2(C)C
outcome [6]: inactive
outcome [7]: inactive
max response [8]: 0.91%
Potency [9]: 0.708 µM (active)
max response [3]: -6.55%
max response [4]: 9.51% (inactive)

CC[C@@H]1Cc2cc(O)ccc2C2=C1c1ccc(O)cc1C[C@H]2CC
outcome [7]: inactive

CCCCCCCCCCCCCCSCC(=O)O
Potency [5]: 28.2 µM (active)
outcome [2]: inactive
max response [3]: 10.4%
max response [4]: 5.79% (inactive)
activity change % (negative = inhibition) [10]: -24.7% (inactive)

CCCc1c(-c2ccc(O)cc2)nn(-c2ccc(O)cc2)c1-c1ccc(O)cc1
Potency [1]: 22.4 µM (active)
outcome [7]: inactive

CC(=O)C(C)=O
Potency [5]: inactive
outcome [6]: inactive
outcome [7]: inactive
max response [8]: -1.88%
Potency [9]: inactive
outcome [2]: inactive
max response [3]: 7.05%
max response [4]: 13% (inactive)
activity change % (negative = inhibition) [10]: -0.316% (inactive)
